Laboratory results published in PubChem BioAssay.
Values without a mark were called inactive. Activity calls are given as the source filed them.

target: Homeobox protein Hox-A13 (Mus musculus) (UniProt Q62424); experiment: inhibitors of HoxA13-DNA binding, primary screen, biochemical, fluorescence polarization, labeled oligonucleotide (AID 1185); settings: 15 min, higher = more signal, called active from +8 up or from −8 down
Sequence (Q62424 whole entry, looked up): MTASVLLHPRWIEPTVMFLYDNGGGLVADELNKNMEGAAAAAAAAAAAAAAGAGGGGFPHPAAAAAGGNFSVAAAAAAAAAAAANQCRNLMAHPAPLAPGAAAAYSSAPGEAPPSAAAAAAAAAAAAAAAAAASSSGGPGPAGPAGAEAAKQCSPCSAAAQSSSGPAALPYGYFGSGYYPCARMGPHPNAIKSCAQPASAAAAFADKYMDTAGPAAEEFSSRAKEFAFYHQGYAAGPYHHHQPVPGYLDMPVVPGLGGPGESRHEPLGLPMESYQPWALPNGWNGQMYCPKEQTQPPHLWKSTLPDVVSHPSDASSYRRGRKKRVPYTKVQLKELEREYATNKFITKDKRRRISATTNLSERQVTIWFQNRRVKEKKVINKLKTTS

Row | Structure (SMILES) | z-score
1 | O=C1O[C@@H](c2ccccc2)[C@@H](c2ccccc2)N2[C@@H](c3ccc(O)cc3)[C@]3(C(=O)Nc4ccc(C#CCCO)cc43)[C@@H](C(=O)Nc3nc4ccccc4s3)[C@H]12 | -0.524
2 | C=CCOC(=O)[C@@H]1[C@H]2C(=O)O[C@H](c3ccccc3)[C@H](c3ccccc3)N2[C@H](c2ccc(OCCOC(=O)[C@H]3C[C@H]4C(=O)N[C@@H](CCCCN(C)C)C(=O)N4[C@H]3c3cccc(OCCO)c3)cc2)[C@@]12C(=O)Nc1ccc(I)cc12 | -0.599
3 | Cc1c(NC(=O)/C(C#N)=C/C=C/c2ccc(N(C)C)cc2)c(=O)n(-c2ccccc2)n1C | -13.8 (active)
4 | O=C1C2C=CC(C(O)c3cc(C(F)(F)F)cc(C(F)(F)F)c3)N(Nc3ccc([N+](=O)[O-])cc3)C2C(=O)N1c1ccccc1 (stereo not given) | -3.06
5 | O=C1NC(=O)C2C1C=CC(C(O)c1cc(C(F)(F)F)cc(C(F)(F)F)c1)N2Nc1ccc(Cl)cc1Cl (stereo not given) | -5.48
6 | CO[C@H]1O[C@H](CO)[C@@H](OC(=O)Nc2ccccc2-c2ccccc2)[C@H](OC(=O)Nc2ccc3c(c2)OCO3)[C@@H]1OC(=O)Nc1ccc2c(c1)OCO2 | -3.65
7 | Cc1ccc(F)cc1S(=O)(=O)N[C@@H]1CCN(Cc2ccc(Oc3ccccc3)cc2)C1 | -5.64
8 | CCOC(=O)C1=CC[C@@H](c2ccccc2)N(S(=O)(=O)c2ccc(C)cc2)C1 | -2.76
9 | Cc1ccc(S[C@]2(C(=O)NCC(F)(F)F)CC(=O)N(Cc3ccccc3)[C@@H]2c2ccc(CO)cc2)cc1 | -3.77
10 | CC(C)CNC(=O)[C@@H]1c2ccccc2C(=O)N(Cc2cc(F)cc(C(F)(F)F)c2)[C@H]1c1ccc(CO)cc1 | -3.02
11 | CCN(CC)c1ccc(N2CC=CC34O[C@@H]5/C=C\CCC(C)OC(=O)C5[C@H]3C(=O)N(CCO)[C@@H]4C2=O)cc1 (stereo not given in full) | -5.86
12 | COc1ccccc1CN1C(=O)c2ccccc2[C@@H](C(=O)NC(C)C)[C@@H]1c1ccc(CO)cc1 | -1.9
13 | [N-]=[N+]=NCc1ccccc1[C@H]1OC(c2ccc(OCCCO)cc2)=N[C@@]1(CCS(=O)(=O)c1ccccc1)C(N)=O | -3.46
14 | C=CCOC(=O)[C@@H]1[C@H]2C(=O)O[C@H](c3ccccc3)[C@H](c3ccccc3)N2[C@H](c2ccc(OCCOC(=O)[C@H]3C[C@H]4C(=O)N[C@@H](CCCC[N+](C)(C)C)C(=O)N4[C@H]3c3ccc(O)cc3)cc2)[C@@]12C(=O)Nc1ccc(I)cc12 | -0.103
15 | C=C(CCCC)/C(=C/C[C@@H](OC(C)=O)c1ccc(CO)o1)c1cc(C(=O)OC)ccc1OC | -4.83
16 | CC(C)C(O)C1C=CC2C(=O)N(C)C(=O)C2N1N(c1ccccc1)c1ccccc1 (stereo not given) | -4.48
17 | C=CCNC(=O)[C@@H]1[C@H]2C(=O)O[C@H](c3ccccc3)[C@H](c3ccccc3)N2[C@H](c2ccc(OCCO)cc2)[C@@]12C(=O)N(C(=O)OCCOC)c1ccc(C#CC3=CCCCC3)cc12 | 0.713
18 | COCCOC(=O)N1C(=O)[C@@]2(c3cc(C#Cc4ccc(OC)cc4)ccc31)[C@H](C(=O)N1CCCCCCC1)[C@H]1C(=O)O[C@H](c3ccccc3)[C@H](c3ccccc3)N1[C@@H]2c1ccc(O)cc1 | 2.16

Row | Structure (SMILES) | z-score
19 | COC(=O)Cn1c(C(=O)N2CCCC2)cc2c1C[C@H]1CN(C(=O)c3ccccc3)[C@@](Cc3ccc(F)cc3)(C(=O)OC)[C@@H]21 | -5.15
20 | NCCCCCNC(=O)[C@@H]1C[C@@H]2C(=O)N[C@@H](CCCCN)C(=O)N2[C@@H]1c1cccc(OCCO)c1 | -0.453
21 | Cc1ccc(S[C@]2(C(=O)NC(C)C)CC(=O)N(Cc3ccccc3C(F)(F)F)[C@@H]2c2ccc(CO)cc2I)cc1 | -1.9
22 | COCCOC(=O)N1C(=O)[C@@]2(c3cc(C#CC4(O)CCCCCC4)ccc31)[C@H](C(N)=O)[C@H]1C(=O)O[C@H](c3ccccc3)[C@H](c3ccccc3)N1[C@@H]2c1ccccc1OCCO | -1.56
23 | C=CC[C@H](OC(=O)Nc1ccc(OC)cc1)c1ccc(O)c2ccccc12 | -0.0657
24 | COCC(=C=CC[C@H](O)c1cccc(OCCO)c1)C[C@H](O)c1ccccn1 | -4.27
25 | C=CC[C@@]1(C(=O)N2CCCCC2)N=C(c2ccc(OCCCO)cc2)O[C@@H]1c1ccccc1 | -5.99
26 | COCCCNC(=O)[C@@H]1c2ccccc2C(=O)N(Cc2ccccc2C(F)(F)F)[C@H]1c1ccc(CO)cc1 | -1.82
27 | COc1ccc([Si](C)(C)[C@H]2[C@H](CCO)O[C@@]3(C(=O)N(Cc4cccc(N5CCCCC5=O)c4)c4ccccc43)[C@@H]2C)cc1 | -5.06
28 | O=C1C[C@@](C(=O)NCC(F)(F)F)(c2ccc([N+](=O)[O-])cc2)[C@@H](c2ccc(CO)cc2)N1C1CCCCC1 | -4.46
29 | COC(=O)[C@@]1(Cc2ccc(OC)cc2)[C@H]2c3cc(C(=O)N(C)C)n(CCc4c[nH]c5ccc(O)cc45)c3C[C@H]2CN1C(=O)c1ccccc1 | -1.44
30 | CC(C)c1ccc(NN2C(C(O)c3ccco3)C=CC3C(=O)N(c4ccccc4)C(=O)C32)cc1 (stereo not given) | -3.14
31 | COC(=O)[C@@]1(Cc2ccc(OC)cc2)[C@H]2c3cc(C(=O)N(C)C)n(Cc4nc5ccccc5[nH]4)c3C[C@H]2CN1C(=O)c1ccccc1 | -3.08
32 | CN1C(=O)[C@@]2(CCS(=O)(=O)c3ccccc3)N=C(c3ccc(OCCCO)cc3)O[C@H]2c2ccccc21 | -6.19
33 | O=C1O[C@@H](c2ccccc2)[C@@H](c2ccccc2)N2[C@@H](c3ccc(O)cc3)[C@]3(C(=O)Nc4ccccc43)[C@@H](C(=O)Nc3nc4ccccc4s3)[C@H]12 | 2.05
34 | CC(C)NC(=O)[C@@]1(C)c2ccccc2C(=O)N(C(C)C)[C@H]1c1ccc(CO)cc1 | -2.26
35 | COC(=O)[C@@]1(Cc2ccccc2)[C@H]2c3cc(C(=O)N4CCCC4)[nH]c3C[C@H]2CN1C(=O)c1ccccc1 | -1.8
